Compounds with a hit are over-represented: about 27% of the library has one in this group of screens.
Cav3 T inh = blocks human Cav3.2 T-type calcium channel. O95180. Cav3.2-expressing cells, Fluo-4 calcium fluorescence FDSS; stronger effect = lower value. B-score at 10 µM. hit rate 4% among 100,000. AID 449739;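 active means single-dose well whose peak fluorescence ratio is a statistical outlier from its plate by either plate-standardised score or position-corrected B-score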
Target sequence (O95180 whole entry, looked up): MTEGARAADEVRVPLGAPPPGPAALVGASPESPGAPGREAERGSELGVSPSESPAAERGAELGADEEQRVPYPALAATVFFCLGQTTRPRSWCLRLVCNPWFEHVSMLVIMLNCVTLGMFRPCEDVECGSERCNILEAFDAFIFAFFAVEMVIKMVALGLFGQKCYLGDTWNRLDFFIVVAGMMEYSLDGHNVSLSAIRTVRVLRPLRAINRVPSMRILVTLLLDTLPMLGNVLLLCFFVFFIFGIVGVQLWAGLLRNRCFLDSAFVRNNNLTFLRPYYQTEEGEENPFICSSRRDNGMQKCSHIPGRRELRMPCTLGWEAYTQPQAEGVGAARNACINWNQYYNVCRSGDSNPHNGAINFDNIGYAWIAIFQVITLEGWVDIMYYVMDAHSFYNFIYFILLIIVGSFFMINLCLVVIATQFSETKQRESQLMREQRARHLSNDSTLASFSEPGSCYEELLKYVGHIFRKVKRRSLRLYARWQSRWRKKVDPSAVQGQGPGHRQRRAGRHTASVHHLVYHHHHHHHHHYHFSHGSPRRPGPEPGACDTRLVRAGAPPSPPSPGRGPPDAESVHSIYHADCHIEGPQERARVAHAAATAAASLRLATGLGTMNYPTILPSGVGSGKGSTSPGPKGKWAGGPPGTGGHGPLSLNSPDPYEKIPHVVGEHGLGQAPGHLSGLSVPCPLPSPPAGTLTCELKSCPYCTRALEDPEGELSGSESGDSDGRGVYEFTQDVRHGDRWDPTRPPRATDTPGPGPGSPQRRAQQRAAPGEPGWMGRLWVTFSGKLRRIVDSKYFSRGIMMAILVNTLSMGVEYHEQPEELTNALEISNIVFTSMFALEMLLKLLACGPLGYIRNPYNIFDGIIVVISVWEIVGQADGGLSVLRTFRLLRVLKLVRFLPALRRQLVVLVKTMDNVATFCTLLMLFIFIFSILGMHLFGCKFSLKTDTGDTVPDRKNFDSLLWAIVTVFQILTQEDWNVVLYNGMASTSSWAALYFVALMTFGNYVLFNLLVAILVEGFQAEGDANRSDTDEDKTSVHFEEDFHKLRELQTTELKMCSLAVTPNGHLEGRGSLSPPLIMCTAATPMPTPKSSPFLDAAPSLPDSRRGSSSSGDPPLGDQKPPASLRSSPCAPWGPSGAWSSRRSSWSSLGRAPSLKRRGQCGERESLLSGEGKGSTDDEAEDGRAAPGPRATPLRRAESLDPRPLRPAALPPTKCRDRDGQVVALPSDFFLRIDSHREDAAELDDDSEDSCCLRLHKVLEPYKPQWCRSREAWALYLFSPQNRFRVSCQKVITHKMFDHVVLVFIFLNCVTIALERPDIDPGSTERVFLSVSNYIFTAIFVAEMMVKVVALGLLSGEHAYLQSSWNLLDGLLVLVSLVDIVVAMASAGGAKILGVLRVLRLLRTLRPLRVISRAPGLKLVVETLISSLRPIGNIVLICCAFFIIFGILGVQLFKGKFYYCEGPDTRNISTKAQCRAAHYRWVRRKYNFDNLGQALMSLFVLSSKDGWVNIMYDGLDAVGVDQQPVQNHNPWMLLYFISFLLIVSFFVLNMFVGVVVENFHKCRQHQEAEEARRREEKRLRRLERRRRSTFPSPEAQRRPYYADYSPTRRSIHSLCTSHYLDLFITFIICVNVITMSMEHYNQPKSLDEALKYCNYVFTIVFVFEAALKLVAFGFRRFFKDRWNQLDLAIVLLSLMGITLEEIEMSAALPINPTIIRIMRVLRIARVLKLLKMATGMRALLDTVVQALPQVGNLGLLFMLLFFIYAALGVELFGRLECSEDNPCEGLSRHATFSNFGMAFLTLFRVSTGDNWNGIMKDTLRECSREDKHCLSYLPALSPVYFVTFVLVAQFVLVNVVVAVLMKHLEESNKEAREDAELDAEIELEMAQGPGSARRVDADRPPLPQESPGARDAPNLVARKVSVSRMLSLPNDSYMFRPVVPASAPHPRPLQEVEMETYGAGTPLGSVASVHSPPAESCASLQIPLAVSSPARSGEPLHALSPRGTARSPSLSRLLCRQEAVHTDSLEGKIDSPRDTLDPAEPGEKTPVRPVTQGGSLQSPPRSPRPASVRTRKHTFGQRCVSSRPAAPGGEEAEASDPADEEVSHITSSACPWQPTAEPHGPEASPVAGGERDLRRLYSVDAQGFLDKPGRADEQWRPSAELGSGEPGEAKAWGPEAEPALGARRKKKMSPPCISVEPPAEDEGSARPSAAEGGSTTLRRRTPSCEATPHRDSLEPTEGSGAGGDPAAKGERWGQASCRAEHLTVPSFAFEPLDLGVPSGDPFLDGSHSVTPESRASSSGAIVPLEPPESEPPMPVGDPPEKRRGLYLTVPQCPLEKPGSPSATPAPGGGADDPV
CYP2C19 act = increases human CYP2C19 enzyme activity; 96,000 tested, under 10 active; recombinant CYP2C19, luciferin-H EGE luminescence; stronger effect = higher value; 0 = fully inhibited enzyme, 1 = untreated enzyme; activation factor at 5 µM; P33261; AID 1025;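 active means activation factor of at least 2 at 5 µM in the primary screen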;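 further: 0 = wells with 2.5 mM tranylcypromine and 1 = vehicle-only wells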
CYP2C9 activ = increases human cytochrome P450 2C9 activity; P11712; hit rate 1.4% among 96,000; activation factor at 5 µM; recombinant CYP2C9, luciferin-H conversion, luminescence; stronger effect = higher value; factor 1 = untreated enzyme, 0 = blocked;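 active means activation factor of 2 or more for CYP2C9 at a 5 µM dose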;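 further: 0 = sulfaphenazole-blocked wells and 1 = vehicle-only wells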
CYP2C19 inhib = blocks human cytochrome P450 2C19 | P33261 | CYP2C19 Supersomes, luciferin-H EGE luminescence, 30 min | inhibition, % at 5 µM | hit rate 21% among 96,000;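 active means CYP2C19 inhibition above a set limit at 5 µM in the primary screen, cut at about 50% in these data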;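 further: plate controls were negative control wells for no effect and 2.5 mM tranylcypromine positive control for full effect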
CYP2C9 inh = human CYP2C9 inhibition | P11712 | CYP2C9 Supersomes, luciferin-H conversion, luminescence | inhibition, % at 5 µM | hit rate 20% among 96,000;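 active means blocking of liver enzyme CYP2C9 beyond about 50% at 5 µM, limit read from the data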
The depositor's hits bear a star; x = not tested or not shown.

SMILES	Cav3 T inh	CYP2C19 act	CYP2C9 activ	CYP2C19 inhib	CYP2C9 inh
O=C(Cn1c(N2CCN(c3ccccc3)CC2)nc2ccccc21)c1ccccc1	x	1.1	1.1	-12	-11
COc1ccc(-c2oc(NC(=O)c3ccc(C)cc3)c(C#N)c2-c2ccc(OC)cc2)cc1	-3.6*	0.3	0.1	69*	94*
NC(=S)NNc1cc(Cl)cc(Cl)c1	-0.17	0.8	0.7	20	31
COc1ccc(N(CC(=O)Nc2ccc3c(c2)OCCO3)S(=O)(=O)c2c(C)nn(C)c2C)cc1	x	0.5	0.3	55*	74*
COc1cccc(CNC(=O)CCS(=O)(=O)c2cccs2)c1	0.056	0.5	0.8	53*	17
COc1cccc(-c2nnc(SCc3ccc(C#N)cc3)n2Cc2ccco2)c1	0.62	0.1	0.1	91*	95*
COc1ccc(NC(=O)Cn2c(=O)n(CC(=O)NCc3ccco3)c(=O)c3ccccc32)cc1OC	0.073	1.2	0.9	-16	7
COc1ccccc1NC(=O)C1CC(=O)OC1c1ccccc1 (centres undefined)	0.54	0.2	0.9	78*	12
Cc1cccc(NCc2ccccc2O)c1C	-0.39	0	0.4	96*	61*
CC(=O)Nc1cccc(NC(=O)C2CCCN2C(=O)Nc2cccc(C)c2)c1 (centres undefined)	0.29	1.1	1	-6	-4
CN1CCN(C(=O)C2=C[C@H](c3csc4ccccc34)C[C@H](OCCCCO)O2)CC1	-0.2	x	x	x	x
CN(c1ccc(OCC(=O)NC2CCCC2)cc1)S(=O)(=O)c1cccs1	0.67	0.9	0.3	13	72*
CCCOC(=O)c1ccc(NC(=O)CCC(=O)OCC)cc1	-0.33	0.4	0.4	64*	59*
COC(=O)COc1ccc(S(=O)(=O)NCCC2=CCCCC2)cc1C	-2.6	0	0.9	99*	8
Cc1ccc(-n2nnnc2SCC(=O)c2cc(C)n(CC3CCCO3)c2C)cc1 (centres undefined)	-1.5	0.6	1.1	42	-13
C=CCc1cccc2cc(C(=O)N(CC)CC)c(=O)oc12	1.6	0.9	2.2*	8	-124
O=C(Oc1cccc(N2C(=O)CCC2=O)c1)C1CC(=O)N(c2ccc(Br)cc2)C1 (centres undefined)	-3.4	1.1	0.9	-10	6
CCCOc1ccc(C(=O)CCC(=O)OCC(=O)Nc2cc(C)on2)cc1	0.63	1	1	1	-2
CCC(=O)Oc1ccc(-c2nc(-c3cccnc3)no2)cc1	1.3	0.3	0.3	68*	70*
O=[N+]([O-])c1ccc(C2CCCC/C2=N/OCc2ccc(F)cc2)c([N+](=O)[O-])c1 (centres undefined)	-5.4*	0.7	0.7	34	25
CC1(C)CC(=O)C2=C(C1)OC1=C(C(=O)CC(C)(C)C1)C2c1ccccc1	0.93	1	1	3	-2
Cc1ccc2c(c1)c1c3n2CCN(C(=O)C2CC2)C3CCC1 (centres undefined)	-1.4	0.6	0.5	42	50*
COc1ccc(-c2csc(NC(CO)c3nc4ccccc4n3CCOCCO)n2)cc1 (centres undefined)	0.49	x	x	x	x
Cc1ccc(C(=O)Nc2nc3ccccc3c(=O)s2)cc1	0.4	0.9	1	9	2
O=C(c1cc2ccccc2oc1=O)N(Cc1cccs1)Cc1ccccc1Cl	-7.1*	x	x	x	x
SMILES	Cav3 T inh	CYP2C19 act	CYP2C9 activ	CYP2C19 inhib	CYP2C9 inh
CCOc1ccc(C(=O)Nn2cnnc2)cc1	-2	0.3	0.2	74*	76*
O=C(COc1ccc(Br)cc1Br)NC(=S)N1CCCc2ccccc21	-2.9	1.1	0.2	-9	77*
COc1ccc(OC)c(NC(=O)C2CCCN(S(=O)(=O)c3cccc4cccnc34)C2)c1 (centres undefined)	-0.089	0.3	0.8	69*	17
Fc1ccc(Cn2nnnc2C(c2ccc(Cl)cc2)N2CCSCC2)cc1 (centres undefined)	-7.1*	0.1	0.3	94*	69*
COc1ccccc1C(=O)Nc1ccc2c(c1)OCO2	-0.67	0.1	0.9	90*	14
CC(=O)N1CCc2cc(NS(=O)(=O)c3cccs3)ccc21	-0.1	0.4	0.1	62*	89*
CC(C)C[C@H](NC(=O)OC(C)(C)C)c1nnc(SCc2ccccc2)o1	-4.8*	0.3	0.4	74*	65*
O=C(OCCCN1C(=O)c2ccccc2C1=O)c1ccco1	-0.63	0.5	0.4	54*	62*
Cc1csc(=NC(=O)c2ccccc2)n1Cc1ccco1	-1.7	0.3	0.6	72*	37
CCN(CC)CC(=O)NCC1(c2ccccc2)CCOCC1	0.81	1	0.8	-2	22
CCCCc1cc2c(c(NC(=O)CC)n1)c(=O)oc1ccccc12	0.034	0.9	0.9	10	15
Fc1ccccc1N1CCN(C(c2ccncc2)c2nnnn2C2CCCC2)CC1 (centres undefined)	-0.15	0.1	0.4	86*	64*
CC1=CCC2(CO)COC(c3ccccc3O)C1C2 (centres undefined)	1.1	0.6	0.9	35	12
O=C1CSC(c2ccccc2F)N1CCN1CCCCC1 (centres undefined)	0.39	0.6	1.1	43	-11
Cc1noc(C)c1Cc1ccc(O)cc1	0.76	0.8	0.7	23	31
O=C(CSc1nnc(-c2cccnc2)o1)OC1CCCCC1	1.7	1	1.2	-5	-19
O=C(c1cc(Cl)ccc1Cl)N1CCN(c2ccccn2)CC1	0.016	0.1	0.1	94*	92*
CNc1sc(C(=O)c2ccc(F)cc2)c(N)c1-c1nc2ccccc2s1	-0.62	1	1.1	3	-6
COc1ccc(-c2[nH]ncc2/C=C(/C#N)C(=O)NC2CCCCCC2)cc1	-0.78	0.8	0.7	17	33
CC1CN(S(=O)(=O)c2cccs2)CC(C)O1 (centres undefined)	-0.62	0.6	1	35	2
COC(=O)c1cn(CCOc2ccccc2F)c2ccccc12	-0.92	0	0	98*	99*
O=C1OCCC1Sc1nnc(-c2cccs2)n1Cc1ccccc1 (centres undefined)	0.95	0.9	0.9	9	10
Cc1ccc(-c2nc3ccccc3c(=O)n2CCCN2CCOCC2)cc1	0.48	1.1	1	-11	-3
CS(=O)(=O)Nc1ccccc1C(=O)O	0.4	0.9	0.9	7	14
CCOC(=O)c1ccc(NS(=O)(=O)c2ccc3c(c2)oc(=O)n3C)cc1	-1.2	x	x	x	x
COc1ccc(NC(=O)C(C)N2c3cccc4cccc(c34)S2(=O)=O)cc1 (centres undefined)	-0.58	0.3	0.5	67*	50
O=C(CN1C(=O)COc2ccccc21)NCc1ccccn1	0.86	1	1	1	1
CSc1cccc(NC(=O)c2ccco2)c1	-0.72	0.4	1.2	58*	-16
c1cnc(SCCOc2cccc3ccccc23)nc1	-4.1	0.4	1.5	57*	-47
CCCc1ccccc1OCCNC(C)=O	x	0.7	0.9	26	9

Source: PubChem BioAssay (several laboratories)
